# Screening results: PubChem, The Scripps Research Institute Molecular Screening Center
# TTR transcr act: activators of transthyretin transcription | SH-SY5Y TTR promoter Gaussia luciferase, luminescence; 100% = recombinant luciferase protein wells | activation, % at 16.7 µM | 92,000 tested, 1.3% active | AID 1117267;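 active means activation above the mean of all tested compounds plus 3 SD, cut at about 9.5% in these data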;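 further: cells exposed to compounds for one day before reading; 0% = median of all test compound wells on the plate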
# HuH7 TTR inh: decreases TTR transcription in HuH7 cells in activator counter-screen | inhibition, % at 16.7 µM | AID 1117279 | 1,100 tested, 4% active | HuH7 TTR promoter-Gaussia luciferase reporter, luminescence | shares compounds with TTR transcr act;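 active means average inhibition above the solvent-only control wells' mean plus 3 SD, cut at about 15% in these data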;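 further: 0% = cells with DMSO only and 100% = cells with inhibitor control FD; inhibitors lower well luminescence so higher value means more inhibition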
# TTR up confirm: confirmation of human transthyretin transcription activators; activation, % at 16.7 µM; AID 1117280; 1,100 tested, under 10 active; SHSY5Y TTR promoter Gaussia luciferase, luminescence; 100% = purified Lucia enzyme wells, no cells; shares compounds with TTR transcr act;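 active means mean activation above a set limit taken from the earlier primary screen, cut at about 11% in these data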;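 further: 0% = DMSO-treated cells and 100% = recombinant Lucia luciferase without cells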
# Starred values were filed as active, the others as inactive. The full list was thinned out, with hits kept by preference.
SMILES,TTR transcr act,others
Fc1ccccc1CSc1nnc(-c2cccs2)o1,-1.1,
Cc1ccc(S(=O)(=O)N(C)C)cc1NC(=O)C1CCCC1,11.3*,HuH7 TTR inh=-16.2;TTR up confirm=-0.9
COC(=O)[C@]12C[C@H](CC(=O)NCCCCc3ccccc3)C(=O)N(Cc3cccc4ccccc34)C1=C[C@H](C(C)C)O[C@@H]2C1CC1,0.4,
Cc1ccc(NS(=O)(=O)c2cccc(C(=O)O)c2)cc1S(=O)(=O)N1CCCCC1,1.7,
O=C(COC(=O)C1CCN(C(=O)c2ccc(Cl)cc2)CC1)c1ccco1,2.0,
CCOC(=O)C(Cc1ccccc1)NC(=O)CCc1nnc2ccc(N3CCCC3)nn12 (centres undefined),0.8,
O=C(COC(=O)/C=C/c1ccc(Cl)cc1)NC1CCCC1,3.0,
O=C(COC(=O)c1ccc(O)cc1O)Nc1ccc2ccccc2c1,21.2*,HuH7 TTR inh=-22.5;TTR up confirm=0.8
Cc1ccc(-c2nc3cc(C)c(Br)c(C)n3c2CC2CCCCC2)cc1,9.8*,HuH7 TTR inh=-9.2;TTR up confirm=-0.2
COc1ccc(-c2cc(=O)[nH]c(N3CCN(Cc4ccccc4)CC3)n2)cc1,1.2,
CC1(C)CC2CN(Cc3ccccc3)S(=O)(=O)N2C1 (centres undefined),-0.3,
Cc1cccc(C(=O)Nc2c(C(=O)N(C)C)cnn2-c2ccccc2)c1,10.7*,HuH7 TTR inh=-12.8;TTR up confirm=-0.6
O=C1NC(=Nc2ccccc2)S/C1=C\c1cccn1-c1ccccc1,-4.9,
CCCCCCNC(=O)CCNC(=O)c1cc(OC)c(OC)c(OC)c1,-0.6,
CC(C)N1CCCCC(NC(=O)c2ccc(Br)cc2)C1=O (centres undefined),1.8,
O=C(Nc1c(-c2ccc(F)cc2)nc2ncccn12)C1CC1,-0.6,
Cc1ccc(Cn2cc(COC(=O)N3CCCC3)nn2)cc1,0.4,
Cc1noc(C)c1NC(=O)Nc1ccc2c(c1)C(=O)N([C@@H](C)CO)C[C@@H](C)[C@H](CN(C)S(=O)(=O)c1ccc(F)cc1)OCCCC[C@H](C)O2,1.5,
C=CCn1c(=O)c2c(nc3n2CCCN3CCc2ccccc2)n(C)c1=O,0.1,
CC(C)(C)c1ccc(/C=C(\C#N)C(=O)Nc2ccccn2)cc1,-1.6,
CC(C)(C)OC(=O)NCc1cc2c(cc1/C=C/S(=O)(=O)NCc1ccc(F)cc1)OCO2,1.0,
O=C(NCc1ccc(F)c(F)c1)C1CCC(=O)N(CCc2ccccc2)C1 (centres undefined),1.1,
C[C@H]1[C@@H](NCc2ccccc2)CC[C@@]23CCCN2C(=O)CCC[C@@H]13,0.7,
CC(C)CNS(=O)(=O)CC1NCc2cc3c(cc21)OCO3 (centres undefined),0.3,
COC(=O)[C@]12C[C@H](CC(=O)NCc3ccc(C)o3)C(=O)N(CCC3=CCCCC3)C1=C[C@H](C1CCCC1)O[C@@H]2C,-1.0,
SMILES,TTR transcr act,others
COC(=O)[C@]12C[C@H](CC(=O)N3CCSCC3)C(=O)N(Cc3ccco3)C1=C[C@H](C1CCCC1)O[C@@H]2C,0.2,
CC(C)(C)OC(=O)NCc1cc2c(cc1/C=C/S(=O)(=O)NC1CCCC1)OCO2,1.8,
CCS(=O)(=O)N1Cc2ccccc2CC1C(=O)Nc1ncc(C)s1 (centres undefined),1.8,
O=C(Cc1ccccc1)Nc1cccc(-c2nnc(-c3ccco3)o2)c1,-3.9,
C[C@@H]1COc2cc(Br)ccc2S(=O)(=O)N1Cc1cn(CC2CCCCC2)nn1,-1.7,
CCOC(=O)c1[nH]c2ccc(F)cc2c1NC(=O)Nc1ccccc1OC,14.9*,HuH7 TTR inh=-19.8;TTR up confirm=-0.3
CC1CCN(C(=O)c2ccc(COc3ccccc3Cl)o2)CC1,-3.5,
O=C(Nc1cccc(C(F)(F)F)c1)O[C@@H]1CC[C@@]23CCCN2C(=O)CCC[C@H]3C1,6.5,
O=C(Nc1ccc(F)cc1)OC[C@@H]1CSCCS(=O)(=O)N1,1.4,
COc1ccc(Cc2c(-c3ccc(C#N)cc3)nc3c(Cl)cc(C(F)(F)F)cn23)c(C)c1,-0.7,
COc1ccc(Cn2ccc3ccc(-c4ccc5ccn(Cc6ccc(F)cc6)c5c4)cc32)cc1,-0.1,
CCOC(=O)CCSc1nc(C)c2cc(C)c(C)cc2n1,14.5*,HuH7 TTR inh=-4.7;TTR up confirm=-1.7
COc1ccc(CCNC(=O)c2c(N)[nH]c(C(=O)c3ccccc3)c2-c2ccc(N(C)C)cc2)cc1,-1.7,
Cn1c(=O)c2c(nc(CN3CCc4ccccc4C3)n2Cc2ccccc2)n(C)c1=O,-3.5,
O=C(c1ccccc1)c1n[nH]c(-c2ccccc2)cc1=O,-5.3,
O=C(NC1CCCCC1)C12CC3CC(C1)CC(n1cncn1)(C3)C2,13.1*,HuH7 TTR inh=-4.7;TTR up confirm=-0.2
COc1ccccc1NC(=O)OC1CC2CC1[C@H]1CCCCN1[C@H]2C (some centres undefined),0.8,
CCOc1ccc(NC(=O)C2Cc3ccccc3CN2S(=O)(=O)CC)cc1 (centres undefined),19.9*,HuH7 TTR inh=-14.2;TTR up confirm=-0.4
c1ccc(-c2nnc(CSc3nnc(-c4cccs4)o3)o2)cc1,1.1,
COC(=O)C1CN(Cc2ccccc2)CCS(=O)(=O)N1Cc1ccccc1F (centres undefined),-0.6,
CCOC(=O)[C@@]12CCC3=C1N(CCC3)C(=O)[C@H](CC(=O)N1CCSCC1)C2,-0.4,
CC(C)CNS(=O)(=O)/C=C/c1ccccc1CCNC(=O)OC(C)(C)C,0.9,
CCC(Sc1nc(N)c(NC(=O)c2ccc(Br)o2)c(=O)[nH]1)C(=O)O (centres undefined),12.4*,HuH7 TTR inh=-9.7;TTR up confirm=0.1
Cc1noc(NC(=O)c2ccc(F)cc2)c1C#N,14.4*,HuH7 TTR inh=-17.2;TTR up confirm=-0.2
Cc1ccc(C)c(NC(=O)[C@@H]2CCCN2S(=O)(=O)c2cccc3cccnc23)c1,-0.6,
SMILES,TTR transcr act,others
CCCC1CCC2(CCCN2CCOC(=O)Nc2cccc(Cl)c2)CC1 (centres undefined),-1.4,
COc1ccc(Cn2ccc3ccc(-c4ccc5ccn(Cc6cccc(F)c6)c5c4)cc32)cc1,0.1,
COCCNC(=O)C(c1ccc(F)cc1)N(CC1CCCO1)C(=O)CCC(=O)Nc1ccccn1 (centres undefined),-0.3,
COC(=O)[C@H](C)NC(=O)[C@H](CC(C)C)NC(=O)OC(C)(C)C,-2.0,
CC(OP(=O)(O)C(NC(=O)[C@H](Cc1ccc(O)cc1)NC(=O)OC(C)(C)C)C(C)C)C(=O)O (some centres undefined),0.6,
Cc1ccc(S(=O)(=O)N2[C@@H](c3ccc(F)cc3)C(C(=O)O)=CC[C@H]2c2cccc(Cl)c2)cc1,1.1,
CCOC(=O)C1(Cc2ccc(OC)cc2)CCN(C(=O)C2CCCO2)CC1 (centres undefined),2.0,
C[C@H](CO)N1C[C@H](C)[C@@H](CN(C)S(=O)(=O)c2ccccc2)Oc2ccc(NC(=O)NC3CCCCC3)cc2C1=O,-0.7,
NC(=O)c1nsc(C(=O)N(CC(=O)NC2CCCC2)c2ccc(F)c(Cl)c2)c1N,16.6*,HuH7 TTR inh=-26.0;TTR up confirm=-0.2
C[C@@H]1[C@@H](O)C[C@@]2(C[C@H](O)c3cc(Cl)ccc3O2)O[C@H]1c1ccccc1Cl,-2.8,
CCOC(=O)C1(Cc2ccc(OC)cc2)CCN(C(=O)Cn2cnnn2)CC1,1.0,
Cc1ccccc1CN1CCCCC(NC(=O)c2ccc(F)cc2)C1=O (centres undefined),-1.9,
CCOc1ccc(NS(=O)(=O)c2ccc3[nH]c(=O)oc3c2)cc1,1.7,
CC(C)c1ccc(NC(=O)COC(=O)COc2ccccc2)cc1,10.1*,HuH7 TTR inh=-6.8;TTR up confirm=0.1
CCN1CCN(Cc2ccc(NC(=O)c3ccc(C)c(NC(=O)c4nccn4C)c3)cc2C(F)(F)F)CC1,10.6*,HuH7 TTR inh=-15.0;TTR up confirm=-0.5
O=C(COC(=O)Cn1nnc2ccccc21)NC1CCCC1,-1.0,
CC(C)C(=O)N1CCC1(C)C(=O)Nc1ccc(-n2cncn2)cc1 (centres undefined),2.4,
